In PubChem BioAssay one finds composite z-score and z-score data, which are given here for 15 molecules.

Activity calls are given as the source filed them.

Assay [1] deals with PRMT1 (protein arginine N-methyltransferase 1). Kind of assay: PRMT1 binders on small-molecule microarrays, primary screen, biochemical, small-molecule microarray, 635 nm fluorescence (AID 1088).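 Also: binding of Prmt1 protein to compounds spotted on small-molecule microarray slides.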 Conditions: small-molecule microarray binding, higher = more signal.
Assay [2] is described as follows: yeast growth modulation, basal conditions, primary screen, YJM789 clinical isolate, OD600, 24 h (AID 1089).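 Also: growth of clinical yeast isolate S. cerevisiae YJM 789 seeded 1000 cells per well; test concentration not given here.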 Conditions: S. cerevisiae YJM789 growth, higher = more signal, called active from +8 up or from −8 down.
Assay [3] is described as follows: fission yeast growth modulation, primary screen, strain 972, OD600, 24 h, no modulator (AID 1090).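 Also: basal condition with compound alone and no growth modifier present; test concentration not given here.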 Conditions: S. pombe 972 growth, higher = more signal, called active from +8 up or from −8 down.
The nature of assay [4]: S. cerevisiae growth modulation with rapamycin, primary screen, strain BY4716, OD600, 96 h (AID 1091). Also: test concentration not given here. The conditions noted are these: higher = more signal, called active from +8 up or from −8 down.
Assay [5] deals with Torsin-1A-interacting protein 2 (Homo sapiens) (UniProt Q8NFQ8). Kind of assay: LULL1 binders on small-molecule microarray, primary screen, cell lysate, human LULL1 lysate, 635/667 nm fluorescence (AID 1092).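 Also: probe is lysate of COS7 cells overexpressing human LULL1; score merges per-feature 667 nm fluorescence with signal-to-noise.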 The conditions noted are these: hLULL1 lysate binding, 635 nm fluorescence, higher = more signal.
The nature of assay [6]: E. coli growth modulation, two-sided OD650, primary screen, E. coli filamentation project, strain DRC41, 24 h (AID 1093).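 Also: MC1000 strain lacking acrAB efflux and sulA so SOS filamentation is blocked; test concentration not given here.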 The conditions noted are these: OD650, 24 h, higher = more signal, called active from +8 up or from −8 down.
Assay [7] can be described thus: small-molecule microarray binders of probe aLefty2, primary screen, biochemical, biotinylated probe, 635/667 nm fluorescence (AID 1094).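 Also: score merges spot fluorescence near 667 nm with spot signal-to-noise ratio.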 Conditions: higher = more signal.
Assay [8] relates to Noggin (protein binding on small-molecule microarray). Nature of the assay: Noggin binders on small-molecule microarray, primary screen, biochemical, 635/667 nm fluorescence (AID 1095).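 Also: score merges 667 nm feature fluorescence with signal to noise over triplicate slides.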 Conditions: 635 nm fluorescence, higher = more signal.
Assay [9] concerns the target Neurogenic locus notch homolog protein 3 (Homo sapiens) (UniProt Q9UM47). Kind of assay: NOTCH3 binders on small-molecule microarray, primary screen, biochemical, 635/667 nm fluorescence (AID 1096). The conditions noted are these: NOTCH3 binding, 635 nm fluorescence, higher = more signal.
Assay [10] can be described thus: small-molecule microarray binders of probe aEGFR, primary screen, biochemical, biotinylated probe, 635/667 nm fluorescence (AID 1097).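 Also: probe is a biotinylated anti-EGFR antibody binding compounds printed on slides; score combines fluorescence near 667 nm and signal to noise of each spot.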 Conditions: higher = more signal.

Neurogenic locus notch homolog protein 3 (Homo sapiens), sequence (Q9UM47 whole entry, looked up): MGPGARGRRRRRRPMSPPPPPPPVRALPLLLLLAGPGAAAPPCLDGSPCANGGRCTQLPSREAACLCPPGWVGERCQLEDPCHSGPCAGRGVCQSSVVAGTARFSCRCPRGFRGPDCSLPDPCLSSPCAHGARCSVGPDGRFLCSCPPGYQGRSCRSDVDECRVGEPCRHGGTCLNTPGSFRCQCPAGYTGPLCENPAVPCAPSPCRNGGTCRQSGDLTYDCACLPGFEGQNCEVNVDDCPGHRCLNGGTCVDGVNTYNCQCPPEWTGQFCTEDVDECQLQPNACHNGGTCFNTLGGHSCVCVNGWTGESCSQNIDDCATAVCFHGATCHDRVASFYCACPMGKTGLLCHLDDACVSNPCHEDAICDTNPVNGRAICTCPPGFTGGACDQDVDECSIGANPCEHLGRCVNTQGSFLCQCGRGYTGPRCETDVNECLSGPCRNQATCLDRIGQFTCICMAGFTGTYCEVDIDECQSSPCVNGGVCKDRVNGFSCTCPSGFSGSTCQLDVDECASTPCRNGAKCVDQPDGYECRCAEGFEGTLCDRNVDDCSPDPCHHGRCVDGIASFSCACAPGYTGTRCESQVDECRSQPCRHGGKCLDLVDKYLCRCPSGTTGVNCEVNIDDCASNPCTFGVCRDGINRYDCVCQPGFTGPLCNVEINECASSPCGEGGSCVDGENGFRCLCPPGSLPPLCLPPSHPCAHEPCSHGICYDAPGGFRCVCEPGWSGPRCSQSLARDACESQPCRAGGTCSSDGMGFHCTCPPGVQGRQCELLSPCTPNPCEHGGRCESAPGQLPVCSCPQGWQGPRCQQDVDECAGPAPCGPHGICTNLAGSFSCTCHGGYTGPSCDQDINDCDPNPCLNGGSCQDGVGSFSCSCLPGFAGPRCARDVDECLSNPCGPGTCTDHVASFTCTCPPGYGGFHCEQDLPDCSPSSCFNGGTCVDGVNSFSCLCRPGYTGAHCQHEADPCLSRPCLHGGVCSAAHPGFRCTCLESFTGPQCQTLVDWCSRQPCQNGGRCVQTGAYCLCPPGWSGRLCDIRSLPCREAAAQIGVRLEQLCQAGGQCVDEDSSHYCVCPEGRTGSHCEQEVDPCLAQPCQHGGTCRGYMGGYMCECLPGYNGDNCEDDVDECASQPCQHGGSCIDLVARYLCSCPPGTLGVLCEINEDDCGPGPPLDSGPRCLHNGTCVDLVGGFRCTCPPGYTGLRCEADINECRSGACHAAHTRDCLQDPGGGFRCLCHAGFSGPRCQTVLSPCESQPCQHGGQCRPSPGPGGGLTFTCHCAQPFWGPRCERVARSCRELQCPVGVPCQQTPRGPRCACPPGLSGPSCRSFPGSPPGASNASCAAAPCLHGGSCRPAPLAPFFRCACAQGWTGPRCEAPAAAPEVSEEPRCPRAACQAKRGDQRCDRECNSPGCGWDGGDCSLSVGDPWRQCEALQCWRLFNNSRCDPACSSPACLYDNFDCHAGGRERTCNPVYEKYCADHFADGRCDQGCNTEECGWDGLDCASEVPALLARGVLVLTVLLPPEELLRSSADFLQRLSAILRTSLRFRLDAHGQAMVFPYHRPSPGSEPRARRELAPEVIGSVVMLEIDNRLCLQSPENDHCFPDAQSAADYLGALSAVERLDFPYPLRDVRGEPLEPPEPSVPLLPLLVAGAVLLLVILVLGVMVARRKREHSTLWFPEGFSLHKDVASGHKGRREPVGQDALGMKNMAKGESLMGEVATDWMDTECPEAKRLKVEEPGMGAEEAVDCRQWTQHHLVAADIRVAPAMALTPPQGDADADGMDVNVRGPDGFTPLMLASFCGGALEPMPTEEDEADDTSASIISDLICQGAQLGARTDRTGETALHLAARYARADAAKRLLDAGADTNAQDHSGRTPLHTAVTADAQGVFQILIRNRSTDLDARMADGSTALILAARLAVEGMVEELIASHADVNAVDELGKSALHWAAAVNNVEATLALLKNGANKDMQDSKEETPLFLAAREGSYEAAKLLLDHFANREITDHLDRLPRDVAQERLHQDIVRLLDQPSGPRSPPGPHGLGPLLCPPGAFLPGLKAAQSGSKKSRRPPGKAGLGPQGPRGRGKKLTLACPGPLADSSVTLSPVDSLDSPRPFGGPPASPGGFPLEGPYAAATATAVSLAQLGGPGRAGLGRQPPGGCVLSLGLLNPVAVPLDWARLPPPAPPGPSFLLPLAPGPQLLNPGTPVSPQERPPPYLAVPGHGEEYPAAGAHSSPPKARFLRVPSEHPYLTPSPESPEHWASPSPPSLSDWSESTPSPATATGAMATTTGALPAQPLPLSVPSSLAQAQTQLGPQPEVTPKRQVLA
Torsin-1A-interacting protein 2 (Homo sapiens), sequence (Q8NFQ8 whole entry, looked up): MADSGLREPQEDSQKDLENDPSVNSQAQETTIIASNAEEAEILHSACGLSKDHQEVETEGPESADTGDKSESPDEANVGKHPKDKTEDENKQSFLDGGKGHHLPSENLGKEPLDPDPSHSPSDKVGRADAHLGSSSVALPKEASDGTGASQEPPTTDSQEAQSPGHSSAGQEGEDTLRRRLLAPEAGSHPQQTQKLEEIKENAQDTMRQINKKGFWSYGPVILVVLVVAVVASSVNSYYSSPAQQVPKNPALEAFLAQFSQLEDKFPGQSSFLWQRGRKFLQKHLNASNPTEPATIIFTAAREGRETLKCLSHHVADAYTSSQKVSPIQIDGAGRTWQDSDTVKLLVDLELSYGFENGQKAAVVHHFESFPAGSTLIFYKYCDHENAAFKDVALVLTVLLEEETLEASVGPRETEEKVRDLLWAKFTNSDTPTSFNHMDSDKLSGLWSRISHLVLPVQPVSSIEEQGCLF

Turning to `[N-]=[N+]=Nc1ccccc1C[C@]1(C(=O)N2CCCCC2)COC(c2ccc(OCCCO)cc2)=N1`, the composite z-score was 1.54 in assay [1]; 3.18 in [5]; -0.0631 in [7]; 0.753 in assay [8]; 1.08 in assay [9]; -0.0828 in assay [10]. Further, the z-score in assay [2] was 1.73 (inactive); in [3], -1.72 (inactive); in assay [4] it was 32.7 (active); in assay [6] it was 1.75 (inactive).
With `O=C1C2C=CC(C(O)c3ccc(F)cc3)N(Nc3ccc([N+](=O)[O-])cc3)C2C(=O)N1c1ccccc1` (stereo not given), the composite z-score in assay [1] was 1.35; in assay [5], 3.27; in [7], 0.187; in [8] it was 0.257; in [9] it was 1.1; in [10], -0.0435. Further, the z-score in assay [2] is 0.099 (inactive); in [3], 1.75 (inactive); in assay [4] it was 1.96 (inactive); in assay [6], -0.848 (inactive).
For the molecule `C=CCC(OC(C)=O)[C@@H]1[C@@H](N(Cc2ccc(-c3cccc(C(F)(F)F)c3)o2)C(=O)Cc2ccc(OC)cc2)c2cc(OCCCO)ccc2N1C(=O)c1ccc2ccccc2c1` (stereo not given in full), the composite z-score in assay [1] is -0.485; in assay [5] it was 0.589; in assay [7], 0.0079; in assay [8] it was 0.397; in assay [9], 0.035; in assay [10], -0.127. Further, the z-score is 0.514 (inactive) in [2], 0.428 (inactive) in assay [3], -0.645 (inactive) in [4] and 0.315 (inactive) in assay [6].
For the molecule `CC(C)=CCCC(C)=CC(O)C1C=CC2C(=O)N(c3ccccc3)C(=O)C2N1Nc1ccc(C(C)C)cc1` (stereo not given), the composite z-score in assay [1] is 0.629; in [5] it was 3; in [7] it was 0.0937; in assay [8], 0.0026; in assay [9] it was 1.05; in assay [10] it was -0.0234. Besides, the z-score in assay [2] is 0.437 (inactive); in assay [3] it was 0.834 (inactive); in assay [4], 1.07 (inactive); in assay [6] it was -0.589 (inactive).
For the molecule `CC(C)[Si](C#CCCCC#N)(O[C@H](c1ccccc1)c1cn(Cc2cccc(Cl)c2)nn1)C(C)C`, the composite z-score worked out at 1.52 in assay [1]; 1.42 in assay [5]; 0.0322 in assay [7]; 0.342 in assay [8]; 1.13 in [9]; 0.0363 in assay [10]. In addition, the z-score in [2] was -0.135 (inactive); in assay [3], -0.483 (inactive); in [4], -3.21 (inactive); in [6], 1.79 (inactive).
For the molecule `O=C1C2C=CC(C(O)c3ccc(-c4ccccc4)s3)N(Nc3ccccc3)C2C(=O)N1c1ccccc1` (stereo not given), the composite z-score was 1.26 in assay [1]; 4.34 in [5]; 0.0711 in [7]; 0.182 in [8]; 1.11 in assay [9]; -0.0565 in assay [10]. The z-score in assay [2] is -0.307 (inactive); in [3], 1.63 (inactive); in assay [4], 0.355 (inactive); in assay [6] it was -0.579 (inactive).
Consider `COCCCNC(=O)[C@@]1(Sc2ccc(C)cc2)CC(=O)N(Cc2ccccc2Cl)[C@@H]1c1ccc(CO)cc1`, for which the composite z-score was 1.54 in [1]; 2.74 in [5]; 0.0112 in assay [7]; 1.05 in [8]; 1.12 in assay [9]; -0.0874 in assay [10]. The z-score in assay [2] is -0.15 (inactive); in assay [3], -0.429 (inactive); in assay [4], -0.439 (inactive); in assay [6] it was -1.29 (inactive).
Turning to `NCCCCCNC(=O)[C@H]1C[C@H]2C(=O)N3CCC[C@H]3C(=O)N2[C@H]1c1ccc(O)cc1`, the composite z-score in [1] is 1.56; in assay [5], 2.58; in assay [7], 0.821; in assay [8], 0.813; in [9], 0.573; in assay [10], 0.426. The z-score was -0.948 (inactive) in [2], -0.283 (inactive) in [3], -0.507 (inactive) in assay [4] and -0.346 (inactive) in assay [6].
Take `CC(=O)n1cc(C(O)C2C=CC3C(=O)NC(=O)C3N2Nc2ccccn2)c2ccccc21` (stereo not given): the composite z-score in assay [1] was 0.553; in [5], 0.134; in assay [7], -0.0594; in [8], 0.187; in assay [9], 0.375; in assay [10] it was -0.0084. Also, the z-score is 0.505 (inactive) in [2], 0.777 (inactive) in [3], 0.171 (inactive) in assay [4] and -0.965 (inactive) in assay [6].
For `COCCOC(=O)N1C(=O)[C@@]2(c3ccccc31)[C@H](C(N)=O)[C@H]1C(=O)O[C@H](c3ccccc3)[C@H](c3ccccc3)N1[C@@H]2c1ccc(O)cc1`, the composite z-score was 1.38 in [1]; 3.1 in assay [5]; -0.166 in assay [7]; -0.32 in assay [8]; 0.129 in assay [9]; -0.171 in [10]. The z-score in assay [2] is -1.19 (inactive); in assay [3], -1.3 (inactive); in assay [4], 0.695 (inactive); in assay [6], 0.628 (inactive).
For the molecule `COC(=O)[C@@]1(Cc2ccc(OC)cc2)[C@H]2c3cc(C(=O)N(C)C)n(Cc4ccc(C(F)(F)F)nc4)c3C[C@H]2CN1C(=O)c1ccccc1`, the composite z-score is -1.54 in assay [1]; 2.17 in assay [5]; 0.498 in assay [7]; 0.243 in [8]; -0.055 in assay [9]; 0.338 in [10]. Further, the z-score in [2] was 0.643 (inactive); in [3] it was 1.7 (inactive); in [4] it was 0.473 (inactive); in assay [6] it was 0.379 (inactive).
For the molecule `CCOC(=O)C[C@H]1[C@H](OC(=O)c2ccc(-c3ccccc3)cc2)[C@@H](NC(=O)c2ccccc2)c2cc(OCCCO)ccc2N1C(=O)c1ccc2ccccc2n1`, the composite z-score in assay [1] was 0.316; in [5], 1.23; in assay [7], 0.0769; in assay [8], 0.0388; in assay [9], 0.742; in [10], -0.0031. The z-score was -1.04 (inactive) in [2], 0.0452 (inactive) in [3], 0.545 (inactive) in assay [4] and -0.751 (inactive) in [6].
Consider `O=C1OCC=C[C@H]2OC34C=CCN(Cn5nnc6ccccc65)C(=O)[C@H]3N(CCCCCO)C(=O)[C@@H]4[C@@H]12` (stereo not given in full), for which the composite z-score in assay [1] is -0.0541; in assay [5], 2.81; in assay [7], 0.484; in assay [8], -0.525; in [9] it was -0.475; in assay [10], -0.108. Moreover, the z-score in assay [2] is -0.314 (inactive); in assay [3], 0.421 (inactive); in assay [4] it was -0.582 (inactive); in assay [6], 1.65 (inactive).
Regarding `O=C1OCC=C[C@H]2OC34C=CCN(CCN5CCOCC5)C(=O)[C@H]3N(CCO)C(=O)[C@@H]4[C@@H]12` (stereo not given in full), the composite z-score in assay [1] was 1.15; in assay [5], 0.431; in assay [7], -0.417; in assay [8] it was 0.928; in [9], 0.534; in assay [10] it was -0.139. Further, the z-score in assay [2] is -0.674 (inactive); in assay [3] it was -0.537 (inactive); in [4], -0.12 (inactive); in assay [6], -0.653 (inactive).
Consider `COCCOC(=O)N1C(=O)[C@@]2(c3cc(C#CC4(O)CCCCCC4)ccc31)[C@H](C(=O)Nc1nc3ccccc3s1)[C@H]1C(=O)O[C@H](c3ccccc3)[C@H](c3ccccc3)N1[C@@H]2c1ccc(OCCO)cc1`, for which the composite z-score in [1] was 1.55; in [5], 1.87; in [7], -0.0458; in [8], 1.45; in assay [9], 1.09; in assay [10], 0.0064. In addition, the z-score in assay [2] is 2.38 (inactive); in assay [3], 1.32 (inactive); in assay [4], 4.01 (inactive); in assay [6], 0.76 (inactive).
